Results on 40 sequences are retold here after the OligoGym collection.
Also: reference of the scale not given here.

One experiment addresses DHX35. As to the kind of experiment: pooled miR-30 sensor sort-seq; sequence = guide strand. Particulars: shRNA.
With TAGAATGAAACCTCGCTGCATT, the sensor-assay potency score (higher = more potent) is -0.528. The sequence ATAAGGGTTGTAAACAACCGTT yielded a sensor-assay potency score (higher = more potent) of -1.1.

Regarding TTCATTCGTAGAGACATGCTTG, the sensor-assay potency score (higher = more potent) turned out to be 0.0862. Still for that read-out and setting: for TAGGCGACAGTCTTTGTCCAGA the value was -0.612; for TAGATAAAAGATATCCACCGGA, -0.104.

In another experiment the target is DICER1. Described as above. Particulars: shRNA.
The sequence TTGACCAAGAACACCGTCCTTT gave a sensor-assay potency score (higher = more potent) of 0.276. On to TTAAAGTAGAATCTCTTTCTTT, for which the sensor-assay potency score (higher = more potent) came out at 0.229. Sequence TTTGATTGTAAGAAAGACCATT came in with a sensor-assay potency score (higher = more potent) of -0.387. Turning to TATAAATCTGATATGTTCCTGA, the sensor-assay potency score (higher = more potent) turned out to be 0.759.

In turn, TGTAACTTCGACCAACACCTTT yielded a sensor-assay potency score (higher = more potent) of -0.933. The same measure, in the same setting: the value for TTATTTTGTCTGTATCCGCTAA was -0.197; that for TTCCACAGTGACTCTGACCTTC was 0.615. On the same count and under the same terms, the value for TAGATTGAACATAGGATCGATA was -1.08; that for TTGTTTTATAATATTCTGCAAA was -0.989; that for TTAGATTGAACATAGGATCGAT was 0.532. In the case of TTATTCTTGAATCTGTAGTTGA, the sensor-assay potency score (higher = more potent) worked out at 0.19. As for TTTTCTTTACAAAAGCTCCTGA, the sensor-assay potency score (higher = more potent) worked out at 0.34.

A further experiment concerns the target DIRAS3. Described as above. Particulars: shRNA.
Sequence TTGTTACCTTTGATCTTGCAGA showed a sensor-assay potency score (higher = more potent) of -0.643.

TAACATAGTGAAATGAGTCCAC gave a sensor-assay potency score (higher = more potent) of 0.953. Same read-out and setting: the value for TACTTTAAATACATCATGCTAC was -0.338. Same read-out and setting: the value for TTGTCAAGCAGCTTCTCAGTGG was -0.353; that for TAATCTCTGATCTTCCTGTGGG was 0.371; that for TACATCATGCTACATTTTGTTC was -1.42. The sequence TTACAGTCCAAACAACAGCACA registered a sensor-assay potency score (higher = more potent) of -1.35. On the same count and under the same terms, the value for TTCCACTCCATCGCACAGGTGG was -0.748; that for TATACGTATTGACAACATGGAT was -1.16. The same measure, in the same setting: the value for TTGCCGTCGCCACTCTTGCTGT was -1.2; that for TTTAAATACATCATGCTACATT was -0.644.

The target in the next experiment is DLAT. Described as above. Particulars: shRNA.
Sequence TAATCGCTGTGCAATAACCCGA returned a sensor-assay potency score (higher = more potent) of -0.457. Consider TTGATTGCATTAATCGCTGTGC, for which the sensor-assay potency score (higher = more potent) is 0.199. Same read-out and setting: the value for ATATCTGTGAAGACACCTGTAG was -0.267; that for TATCTTATTAAGTTCTTTCCGT was 0.0125; that for TGATTTTGTCTTATAACTGTGT was 0.275. Same read-out and setting: the value for TAAGTCTCCTTCACTTAGCTTC was -0.196; that for TTGCTGATTGGGATATCTGTGA was -0.131. On the same count and under the same terms, the value for TTTGATTGCATTAATCGCTGTG was 0.738; that for TTGCTAAAGAAACAACATCATT was -1.57; that for TAGGTGTGATGAGTCCTGCAGG was -0.602.

For the sequence TTGGTGATTCTACCATCTGGTC, the sensor-assay potency score (higher = more potent) was -1.07. Same read-out and setting: the value for TTTTTCTACAATGATACAGAGT was -0.634.
